Values joined by “and” are separate entries in the source; they are usually repeats but may differ in a detail not shown here. Equal entries are not always repeated. Results filed as inconclusive are left out. Active and inactive are the calls of the source.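 How the source made its calls, unless noted: active means inhibition above 50%, about 3 SD of the validation set; inactive means the rest.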
Assays:
[1] = rapamycin-like changes in RPL19A-GFP expression – cell-based, S. cerevisiae, multiplex flow cytometry, primary screen (AID 1862; in the data active means percent of DMSO control GFP below about 86%;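 further: lower values mimic rapamycin by blocking the RPL19A rise seen in DMSO cells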); details: S. cerevisiae RPL19A-GFP strain, flow cytometry fluorescence, 3 h; at 10 µM; stronger effect = lower value
[2] = TOR pathway GLN3 branch reporter MEP2-GFP changes – S. cerevisiae, multiplex flow cytometry, primary screen (AID 1867;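 active means GFP response, as percent of the DMSO control, above the screen-wide mean plus 3 SD, about 139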;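 further: median GFP channel fluorescence of barcode-gated MEP2-GFP cells measured by flow cytometry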); details: S. cerevisiae MEP2-GFP strain, 3 h, at 10 µM, stronger effect = higher value, 100% means same as DMSO wells
[3] = TOR pathway RTG branch CIT2 reporter changes – S. cerevisiae, GFP fusion, multiplex flow cytometry, primary screen (AID 1870;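 active means percent response above a set limit, the screen-wide mean plus 3 SD, cut at about 130% in these data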;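 further: barcoded CIT2-GFP strain pooled with four other GFP strains with rapamycin as positive control; median GFP fluorescence per well over plate mean of DMSO wells so 100% = DMSO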); details: S. cerevisiae CIT2-GFP expression, 3 h, at 10 µM, stronger effect = higher value
[4] = TOR pathway LAP4-GFP level changes – S. cerevisiae, multiplex flow cytometry, primary screen (AID 1873;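 active means GFP signal, as percent of the solvent control, above the screen mean plus 3 SD, about 149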); details: S. cerevisiae LAP4-GFP expression, 3 h, at 10 µM, stronger effect = higher value
[5] = yeast AGP1-GFP level changes, GLN3 branch – cell-based, multiplex flow cytometry, S. cerevisiae, primary screen (AID 1887;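 active means GFP signal above the screen-wide mean plus 3 SD, that is over about 124.5% of the solvent control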;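 further: AGP1-GFP fusion strain of S. cerevisiae within a five-strain barcoded multiplex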); details: 3 h, at 10 µM, stronger effect = higher value
[6] = reduced mouse 2C T cell binding to pMHC/ICAM-1 vesicles – MLPCN validation set, flow cytometry, LFA-1/ICAM-1 modulator project, pilot screen (AID 2523;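 active means response below a set limit, under 55% cells CD8-positive and vesicle-bound, and CD8 cells' 90th-percentile brightness under 279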;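 on vesicle binding response: mean PE anti-B7-1 fluorescence of CD8+ cells relative to row control; 100% = QL9-loaded vesicles with DMSO vehicle in the same plate row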); details: 2C mouse CD8+ T cells, at 7 µM, stronger effect = lower value; double positive events: measured here: CD8+/vesicle+ event percentage
[7] = molecular target: Integrin beta-1 (Homo sapiens) + Integrin alpha-4 (Homo sapiens) (UniProt P13612+P05556); test: alpha4beta1 integrin LIBS antibody binding reduction – U937 cells, HUTS-21 mAb, flow cytometry, validation set, VLA-4 allosteric modulator project, pilot screen (AID 2674); details: HUTS-21 LIBS mAb binding, at 6.7 µM, stronger effect = higher value, binding induced by LDV ligand;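 further: antibody binding induced by the VLA-4 ligand LDV present at three times its Kd; 0% = LDV ligand with antibody and no compound and 100% = antibody without LDV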
[8] = calorie-restriction mimetic ROS inhibitors, yeast – validation compound set, pilot screen (AID 2706;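 active means superoxide response below 65% of plate, a cut near 3 SD across the whole screen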;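 further: yeast exposed to compound for one week at 30 degrees C before staining; 100% = mean of all compound wells on the same plate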); details: S. cerevisiae aging, superoxide DHE fluorescence; at 10 µM; stronger effect = lower value
[9] = molecular target: Beta-adrenergic receptor kinase 1 (Homo sapiens) (UniProt P25098); test: GRK2 binders displacing RNA aptamer, biochemical, validation, human GRK2, bead flow cytometry (AID 488806;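 active means aptamer binding inhibition above 30%, about 3 SD of noise from non-fluorescent compounds; inactive means inhibition at or below 30%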); details: bead-bound GRK2, FAM-aptamer displacement, at 10 µM, stronger effect = higher value
[10] = molecular target: Beta-2 adrenergic receptor (Homo sapiens) (UniProt P07550); test: agonist-induced loss of surface beta2AR – cell-based, FAP fluorogen, flow cytometry, validation set, pilot screen (AID 504459;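 active means percent response above 42, roughly 3 SD of non-fluorescent test compounds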;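 further: agonist-driven loss of surface beta2AR via internalization measured by FAP dye flow cytometry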); details: Am2.2-beta2AR cells, at 10 µM, stronger effect = higher value
[11] = molecular target: AP-2 complex subunit beta (Homo sapiens) (UniProt P63010); test: beta-arrestin/AP2 interaction blockers – biochemical, validation set, GST-AP2 beads, flow cytometry, pilot screen (AID 504541;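 active means inhibition above 54%, about 3 SD of non-fluorescent compounds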;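 further: AP2 carries R879A mutation and is captured from E. coli lysate; bead-bound FITC arrestin peptide fluorescence measuring arrestin peptide binding to AP2; 0% = DMSO wells and 100% = excess unlabeled arrestin peptide control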); details: FITC arrestin peptide, at 10 µM, stronger effect = higher value, AP2 beta2 appendage fragment, R879A mutant
[12] = cytosolic pH regulators acting via V-ATPase – S. cerevisiae, pHLuorin, HTS validation (AID 504600; in the data active means response above about 15%;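 further: plate controls were DMSO for no effect and reference compound for full effect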); details: V-ATPase proton transport, at 10 µM, stronger effect = higher value
[13] = system: anti-desmoglein-3 scFv antibody binding to human DSG3; test: blockers of pathogenic pemphigus antibody–desmoglein-3 binding – biochemical, validation compound set, bead-based, flow cytometry, pilot screen (AID 588368;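 active means binding below the plate cutoff, the plate median minus 3 SD, with a reading above zero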;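 further: signal is the median channel fluorescence of bead-bound GFP antibody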); details: Protein G beads, DSG3-Fc, scFv-GFP binding, at 10 µM, stronger effect = lower value
[14] = Nile Red efflux blockade in pump-expressing yeast – validation compound set, multiplex, phenotypic, pilot screen (AID 588506;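 active means efflux inhibition above 0.42, the validation set average plus 4 SD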;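 further: Nile Red retained in cells so higher fluorescence means more efflux inhibition; 0 = negative control wells and 1 = enniatin B 25 µM full block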); details: S. cerevisiae pump-expressing triplex, Nile Red efflux flow cytometry; at 10 µM; stronger effect = higher value; the pumps come from Candida albicans
[15] = molecular target: ATP-binding cassette sub-family B member 6 (Homo sapiens) (UniProt Q9NP58); test: blockers of ABCB6-driven porphyrin uptake – K562-ABCB6 cells, flow cytometry, validation set, pilot screen (AID 588550;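 active means inhibition above the screen-wide mean plus 3 SD, about 51%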;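 further: 0% = DMSO wells and 100% = benzethonium chloride 70 µM positive control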); details: K562-ABCB6 porphyrin accumulation, 1 h, at 10 µM, stronger effect = higher value
[16] = AML differentiation inducers, ER-HoxA9 marrow cells – cell-based, GFP/MAC1 double positive, flow cytometry, validation set, primary screen (AID 588685;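 active means differentiation response of at least 50%, scaled between solvent and reference control, from cells with both markers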;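 further: compound exposure lasts four days before antibody staining and flow analysis; 0% = DMSO wells and 100% = 5 µM fulvestrant positive control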); details: stronger effect = higher value, normalized: vehicle 0, fulvestrant 100

Sequence of Integrin beta-1 (Homo sapiens) + Integrin alpha-4 (Homo sapiens) (P05556 whole entry, looked up): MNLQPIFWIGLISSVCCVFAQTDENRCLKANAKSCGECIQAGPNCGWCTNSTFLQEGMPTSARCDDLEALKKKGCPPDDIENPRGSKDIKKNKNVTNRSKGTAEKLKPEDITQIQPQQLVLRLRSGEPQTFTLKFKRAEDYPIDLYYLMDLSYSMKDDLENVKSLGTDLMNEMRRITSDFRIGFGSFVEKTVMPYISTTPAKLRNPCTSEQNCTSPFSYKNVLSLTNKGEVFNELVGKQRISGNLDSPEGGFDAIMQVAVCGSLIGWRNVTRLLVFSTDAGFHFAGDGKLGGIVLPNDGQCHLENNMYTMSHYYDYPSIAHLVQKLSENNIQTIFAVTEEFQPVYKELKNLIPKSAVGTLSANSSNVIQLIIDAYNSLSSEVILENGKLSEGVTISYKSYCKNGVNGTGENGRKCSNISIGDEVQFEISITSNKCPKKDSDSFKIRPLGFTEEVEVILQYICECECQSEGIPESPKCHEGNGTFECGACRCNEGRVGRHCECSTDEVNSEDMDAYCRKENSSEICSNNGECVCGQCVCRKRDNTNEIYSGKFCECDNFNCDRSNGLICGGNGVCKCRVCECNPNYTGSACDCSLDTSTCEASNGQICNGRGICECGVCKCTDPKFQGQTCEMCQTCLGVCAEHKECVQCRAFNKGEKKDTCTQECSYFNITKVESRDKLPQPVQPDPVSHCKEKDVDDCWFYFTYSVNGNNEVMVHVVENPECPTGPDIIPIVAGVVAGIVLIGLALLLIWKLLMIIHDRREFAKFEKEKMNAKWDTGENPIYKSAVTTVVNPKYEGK
Sequence of Integrin beta-1 (Homo sapiens) + Integrin alpha-4 (Homo sapiens) (P13612 whole entry, looked up): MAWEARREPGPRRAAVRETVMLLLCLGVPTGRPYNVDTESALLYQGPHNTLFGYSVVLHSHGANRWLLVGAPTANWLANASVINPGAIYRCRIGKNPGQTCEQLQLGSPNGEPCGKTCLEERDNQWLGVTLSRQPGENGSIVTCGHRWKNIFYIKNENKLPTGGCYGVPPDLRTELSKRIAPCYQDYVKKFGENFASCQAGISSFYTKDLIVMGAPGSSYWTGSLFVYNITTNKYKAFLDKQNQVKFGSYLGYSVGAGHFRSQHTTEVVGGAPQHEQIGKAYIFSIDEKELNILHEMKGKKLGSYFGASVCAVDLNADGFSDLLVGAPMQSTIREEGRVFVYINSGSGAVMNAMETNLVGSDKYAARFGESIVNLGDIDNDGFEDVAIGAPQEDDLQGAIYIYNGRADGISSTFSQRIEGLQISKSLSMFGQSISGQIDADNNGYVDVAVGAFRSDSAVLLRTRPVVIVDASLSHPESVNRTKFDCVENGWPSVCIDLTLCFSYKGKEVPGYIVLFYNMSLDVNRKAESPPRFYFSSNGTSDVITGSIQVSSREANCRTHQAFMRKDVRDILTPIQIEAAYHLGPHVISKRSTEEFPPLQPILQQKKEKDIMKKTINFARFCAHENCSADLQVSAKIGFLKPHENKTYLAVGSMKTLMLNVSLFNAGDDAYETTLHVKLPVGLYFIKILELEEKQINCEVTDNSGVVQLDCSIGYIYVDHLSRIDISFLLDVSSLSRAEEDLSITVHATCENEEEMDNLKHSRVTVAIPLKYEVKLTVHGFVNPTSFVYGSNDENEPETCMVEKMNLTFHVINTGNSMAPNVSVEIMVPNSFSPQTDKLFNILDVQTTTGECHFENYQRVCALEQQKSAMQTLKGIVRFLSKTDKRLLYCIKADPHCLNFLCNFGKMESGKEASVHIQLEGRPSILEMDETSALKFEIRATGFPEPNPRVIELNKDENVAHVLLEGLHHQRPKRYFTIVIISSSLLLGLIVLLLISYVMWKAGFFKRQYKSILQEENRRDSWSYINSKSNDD
Sequence of AP-2 complex subunit beta (Homo sapiens) (P63010 whole entry, looked up, the tested form may be a part, one chain of several): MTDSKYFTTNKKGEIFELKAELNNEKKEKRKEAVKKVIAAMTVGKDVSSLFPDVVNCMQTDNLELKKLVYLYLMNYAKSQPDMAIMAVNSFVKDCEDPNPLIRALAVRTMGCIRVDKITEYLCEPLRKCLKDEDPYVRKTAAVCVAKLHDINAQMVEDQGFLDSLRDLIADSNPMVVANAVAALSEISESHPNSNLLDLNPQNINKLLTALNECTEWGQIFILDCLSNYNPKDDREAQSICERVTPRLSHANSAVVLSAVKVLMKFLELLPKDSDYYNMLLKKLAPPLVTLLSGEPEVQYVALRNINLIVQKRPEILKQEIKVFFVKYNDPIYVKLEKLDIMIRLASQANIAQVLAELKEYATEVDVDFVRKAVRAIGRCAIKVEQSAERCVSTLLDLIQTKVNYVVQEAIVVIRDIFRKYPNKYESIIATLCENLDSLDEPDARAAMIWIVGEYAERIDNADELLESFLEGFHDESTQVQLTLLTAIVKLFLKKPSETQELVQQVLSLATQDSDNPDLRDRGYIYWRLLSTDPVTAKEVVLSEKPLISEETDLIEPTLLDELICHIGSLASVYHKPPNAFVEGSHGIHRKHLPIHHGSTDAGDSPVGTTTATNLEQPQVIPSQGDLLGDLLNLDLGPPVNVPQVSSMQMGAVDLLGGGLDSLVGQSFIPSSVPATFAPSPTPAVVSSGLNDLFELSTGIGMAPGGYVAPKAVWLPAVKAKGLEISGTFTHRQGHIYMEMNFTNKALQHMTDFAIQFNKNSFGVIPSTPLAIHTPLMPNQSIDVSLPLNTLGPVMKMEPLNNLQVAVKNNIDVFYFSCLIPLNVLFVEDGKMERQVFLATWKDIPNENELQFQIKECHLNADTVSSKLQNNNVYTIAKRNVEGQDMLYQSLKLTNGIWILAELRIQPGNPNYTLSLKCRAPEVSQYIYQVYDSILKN
Sequence of ATP-binding cassette sub-family B member 6 (Homo sapiens) (Q9NP58 whole entry, looked up): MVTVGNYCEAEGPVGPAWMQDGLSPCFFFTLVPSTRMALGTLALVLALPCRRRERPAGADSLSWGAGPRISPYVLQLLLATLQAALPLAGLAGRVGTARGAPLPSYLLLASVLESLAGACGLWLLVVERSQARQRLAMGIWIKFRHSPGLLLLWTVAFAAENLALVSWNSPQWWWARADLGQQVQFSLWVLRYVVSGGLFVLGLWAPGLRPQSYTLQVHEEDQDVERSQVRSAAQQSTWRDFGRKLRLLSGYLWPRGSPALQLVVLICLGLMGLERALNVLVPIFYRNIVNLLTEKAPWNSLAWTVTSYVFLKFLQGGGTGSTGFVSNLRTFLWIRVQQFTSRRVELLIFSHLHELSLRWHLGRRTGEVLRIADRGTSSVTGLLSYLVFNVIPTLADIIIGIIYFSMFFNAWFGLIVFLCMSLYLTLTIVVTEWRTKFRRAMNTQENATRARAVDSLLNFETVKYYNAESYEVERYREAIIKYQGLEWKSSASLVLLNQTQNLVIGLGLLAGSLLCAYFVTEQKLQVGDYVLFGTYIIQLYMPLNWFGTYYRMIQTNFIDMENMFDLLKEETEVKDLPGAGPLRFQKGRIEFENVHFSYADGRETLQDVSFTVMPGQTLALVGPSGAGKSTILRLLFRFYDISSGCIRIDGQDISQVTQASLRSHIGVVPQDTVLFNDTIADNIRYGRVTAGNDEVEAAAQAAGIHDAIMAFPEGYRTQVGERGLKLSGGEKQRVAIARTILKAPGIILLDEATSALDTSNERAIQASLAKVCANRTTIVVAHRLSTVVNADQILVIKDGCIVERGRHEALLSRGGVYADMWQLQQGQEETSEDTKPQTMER
Sequence of Beta-adrenergic receptor kinase 1 (Homo sapiens) (P25098 whole entry, looked up): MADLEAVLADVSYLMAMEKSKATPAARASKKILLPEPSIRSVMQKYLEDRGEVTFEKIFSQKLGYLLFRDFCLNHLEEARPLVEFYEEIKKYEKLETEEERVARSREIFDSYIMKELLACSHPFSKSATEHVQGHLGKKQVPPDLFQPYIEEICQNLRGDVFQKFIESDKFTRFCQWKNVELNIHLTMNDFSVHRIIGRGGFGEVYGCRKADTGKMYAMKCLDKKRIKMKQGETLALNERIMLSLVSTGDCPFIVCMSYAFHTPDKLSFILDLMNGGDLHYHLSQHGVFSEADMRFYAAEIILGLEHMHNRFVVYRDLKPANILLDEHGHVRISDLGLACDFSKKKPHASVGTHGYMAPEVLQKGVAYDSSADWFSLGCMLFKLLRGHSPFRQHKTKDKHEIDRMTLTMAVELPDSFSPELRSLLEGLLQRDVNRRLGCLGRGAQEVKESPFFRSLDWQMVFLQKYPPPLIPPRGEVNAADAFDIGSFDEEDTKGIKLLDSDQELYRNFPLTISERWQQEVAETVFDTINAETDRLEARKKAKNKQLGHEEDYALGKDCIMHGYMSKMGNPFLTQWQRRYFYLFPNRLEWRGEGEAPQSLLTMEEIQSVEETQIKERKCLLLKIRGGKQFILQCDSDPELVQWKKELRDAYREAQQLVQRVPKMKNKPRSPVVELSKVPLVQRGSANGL
Sequence of Beta-2 adrenergic receptor (Homo sapiens) (P07550 whole entry, looked up): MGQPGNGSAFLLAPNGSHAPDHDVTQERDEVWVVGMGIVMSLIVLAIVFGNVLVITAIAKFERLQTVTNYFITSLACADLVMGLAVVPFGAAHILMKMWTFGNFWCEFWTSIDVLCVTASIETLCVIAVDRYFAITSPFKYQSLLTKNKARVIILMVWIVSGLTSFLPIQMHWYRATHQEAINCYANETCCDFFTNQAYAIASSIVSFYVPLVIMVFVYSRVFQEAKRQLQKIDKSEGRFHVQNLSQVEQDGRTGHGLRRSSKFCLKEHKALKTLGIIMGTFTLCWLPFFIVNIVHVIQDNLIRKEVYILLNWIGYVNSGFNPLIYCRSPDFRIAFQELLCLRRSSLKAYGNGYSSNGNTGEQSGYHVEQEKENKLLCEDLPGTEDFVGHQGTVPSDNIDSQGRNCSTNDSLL

O=C(CCCN1C(=O)/C(=C\c2cccs2)SC1=S)Nc1ccccn1
inactive: percent of DMSO control GFP [1] 103% | GFP response vs DMSO [2] 99.7% | percent response of DMSO control [3] 92.4% | GFP response vs DMSO [4] 99.1% | GFP response, % of DMSO [5] 96.8% | vesicle binding response [6] 154% | inhibition [7] -2.43% | superoxide response (% of plate) [8] 115% | aptamer binding inhibition [9] 2% | response [10] -9.49% | inhibition [11] -9.99% | response [12] -5.78% | binding (% of control) [13] 94% | efflux inhibition (fraction of control) [14] 0.35 | inhibition [15] -5% | differentiation response [16] -7.5%
61.7%: double positive events [6]

c1ccc(CN(CC2=NCCN2)c2ccccc2)cc1
inactive: percent of DMSO control GFP [1] 87.8% | GFP response vs DMSO [2] 138% | percent response of DMSO control [3] 101% | GFP response vs DMSO [4] 78.7% | GFP response, % of DMSO [5] 84.3% | vesicle binding response [6] 273% and 176% | inhibition [7] -56.6% and -2.27% | superoxide response (% of plate) [8] 93.5% and 98.7% | aptamer binding inhibition [9] 1% and 2% | response [10] 7.43% and -2.34% | inhibition [11] 0.2% and -12.4% | response [12] -4.75% and 1.48% | binding (% of control) [13] 111% and 102% | efflux inhibition (fraction of control) [14] -0.35 and -0.31 | inhibition [15] -5% and 12% | differentiation response [16] 15.6% and -8.19%
64.5% and 68.1%: double positive events [6]

COc1ccc(C(Cl)=C(c2ccc(OC)cc2)c2ccc(OC)cc2)cc1
inactive: percent of DMSO control GFP [1] 102% | GFP response vs DMSO [2] 109% | percent response of DMSO control [3] 91.9% | GFP response vs DMSO [4] 90.7% | GFP response, % of DMSO [5] 98% | vesicle binding response [6] 934% | inhibition [7] -8.75% | superoxide response (% of plate) [8] 95.2% | aptamer binding inhibition [9] 4% | response [10] 1.32% | inhibition [11] 18.5% | response [12] -2.47% | binding (% of control) [13] 95.8% | efflux inhibition (fraction of control) [14] 0.18 | inhibition [15] 7% | differentiation response [16] 6.11%
62.9%: double positive events [6]

Cc1cc(=O)oc2cc(OC(C)C(=O)NCC3CCCO3)ccc12 (configuration not stated)
68.8%: double positive events [6]
inactive: percent of DMSO control GFP [1] 101% | GFP response vs DMSO [2] 99.6% | percent response of DMSO control [3] 104% | GFP response vs DMSO [4] 106% | GFP response, % of DMSO [5] 102% | vesicle binding response [6] 554% | inhibition [7] -14.1% | superoxide response (% of plate) [8] 91.7% | aptamer binding inhibition [9] 3% | response [10] -0.14% | inhibition [11] -3.92% | response [12] 0.04% | binding (% of control) [13] 96.8% | efflux inhibition (fraction of control) [14] -0.28 | inhibition [15] 5% | differentiation response [16] -7.2%

COCc1cc(=O)[nH]c(/N=C(\N)Nc2ccc(Oc3ccccc3)cc2)n1
inactive: percent of DMSO control GFP [1] 96.9% | GFP response vs DMSO [2] 118% | percent response of DMSO control [3] 83.4% | GFP response vs DMSO [4] 109% | GFP response, % of DMSO [5] 97.8% | vesicle binding response [6] 216% | inhibition [7] -1.79% | superoxide response (% of plate) [8] 94.8% | aptamer binding inhibition [9] 2% | response [10] 17.9% | inhibition [11] -1.38% | response [12] -1.49% | binding (% of control) [13] 99.3% | efflux inhibition (fraction of control) [14] 0.01 | inhibition [15] 12% | differentiation response [16] 10.4%
60.6%: double positive events [6]

CC[C@H]1CN2CCc3cc(OC)c(OC)cc3[C@@H]2C[C@@H]1C[C@H]1NCCc2cc(OC)c(OC)cc21
inactive: percent of DMSO control GFP [1] 110% | GFP response vs DMSO [2] 103% | percent response of DMSO control [3] 94.5% | GFP response vs DMSO [4] 106% | GFP response, % of DMSO [5] 99.9% | vesicle binding response [6] 140% | inhibition [7] -27.9% | superoxide response (% of plate) [8] 86.3% | aptamer binding inhibition [9] -7% | response [10] 10.4% | inhibition [11] 3.93% | response [12] -3.02% | binding (% of control) [13] 106% | efflux inhibition (fraction of control) [14] -0.24 | inhibition [15] -66% | differentiation response [16] 14.4%
60.1%: double positive events [6]
